Rows were chosen to be rich in hits. Some 1.6% of all compounds tested hit in one or more screens of this group.
Yeast superoxide: lowers age-related superoxide in aged yeast cells. S. cerevisiae aged cells, superoxide DHE fluorescence; active compounds read low. superoxide response (% of plate mean), % at 10 µM. 330,000 tested, 0.18% active. AID 2690;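 active = superoxide response under a set limit, about three screen SD below normal, cut at about 65% in these data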;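 note: yeast aged for seven days with compound at 30 °C before DHE staining; 100% = average MFI of all compound-treated wells on the plate with controls excluded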
GRK2 inh: human GRK2 inhibition via aptamer displacement. P25098. inhibition of aptamer binding, % at 10 µM. 330,000 tested, 0.59% active. bead flow cytometry, FAM-aptamer displacement from GRK2;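 active = inhibition of aptamer binding above 40%, roughly 3 SD of noise, on plates passing a quality check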;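 note: median bead fluorescence of bound FAM aptamer so fluorescent compounds give negative values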
Efflux pump mplx: inhibitors of Candida antifungal efflux pumps expressed in yeast | S. cerevisiae Candida pump triplex, Nile Red efflux | inhibition, % at 10 µM | 330,000 tested, 0.44% active | AID 485275;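 active = plate passing quality check with inhibition over a set limit, or well fluorescence over plate mean plus 4 SD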;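 note: Nile Red retained in pooled yeast measured as flow cytometry median fluorescence; 0% = buffer negative control and 100% = Enniatin B positive control; higher means more Nile Red kept so more efflux inhibition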
ATG4B inhibitor: inhibitors of human ATG4B cysteine protease; Q9Y4P1; ATG4B cleavage of LC3-PLA2, NBD-HPC fluorescence, 1 h; inhibition, % at 8.33 µM; 340,000 tested, 0.51% active; in the data active = inhibition above about 40%
Target sequence (Q9Y4P1 whole entry, looked up): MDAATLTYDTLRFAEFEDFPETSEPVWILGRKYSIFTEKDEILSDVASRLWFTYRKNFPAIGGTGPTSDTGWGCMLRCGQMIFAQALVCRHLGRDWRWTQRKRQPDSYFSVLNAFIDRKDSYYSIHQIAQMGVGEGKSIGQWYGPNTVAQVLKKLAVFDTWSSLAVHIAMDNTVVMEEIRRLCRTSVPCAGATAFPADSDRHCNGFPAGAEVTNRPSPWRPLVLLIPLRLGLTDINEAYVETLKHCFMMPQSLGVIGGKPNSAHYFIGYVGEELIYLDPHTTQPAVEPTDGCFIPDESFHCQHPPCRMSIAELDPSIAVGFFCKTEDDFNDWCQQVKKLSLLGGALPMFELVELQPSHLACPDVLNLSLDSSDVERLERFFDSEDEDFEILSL
CR mimetic CP: confirmation of caloric restriction mimetics inhibiting yeast age-related superoxide | shares compounds with Yeast superoxide | S. cerevisiae aging, superoxide DHE fluorescence; active compounds read low | superoxide response (% of plate), % at 10 µM | 850 tested, 1% active | AID 434994;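 active = superoxide signal below 65% of the plate average of sample wells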;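 note: cells aged with compound for 7 days at 30 degrees C before staining; 100% equals mean DHE fluorescence of all compound wells on the plate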
DHE counter: DHE fluorescence interference, counter-screen artifact | S. cerevisiae BY4741, flow cytometry; active compounds read low | AID 435000 | fluorescence response, % at 10 µM | 850 tested, under 10 active | shares compounds with Yeast superoxide;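 active = fluorescence response below 15%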;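 note: percent of the mean fluorescence averaged over all compound wells on the plate; lower means stronger quenching of DHE signal or ROS scavenging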
Active calls of the source: *; · = no result given.

SMILES | Yeast superoxide | GRK2 inh | Efflux pump mplx | ATG4B inhibitor | CR mimetic CP | DHE counter
O=S(=O)(NCCn1ccc2ccccc21)c1ccccc1 | 65* | 0 | 0 | -6 | 110 | 107
CC(C)(C)n1nc(-c2ccc(Cl)cc2)c2c(N)ncnc21 | 50* | 3 | 0 | -5 | 56* | 92
O=C(CSc1ccc(-c2ccccc2)nn1)NC1CCCC1 | 95 | 4 | 0 | 2 | · | ·
Cc1ccc(CNC(=O)C2CCC(=O)N(Cc3ccc(Cl)cc3)C2)cc1F (configuration not stated) | 102 | 0 | 0 | -3 | · | ·
CC(C)(C)c1ccc(S(=O)(=O)Nc2ccc(Cc3ccncc3)cc2)cc1 | 103 | 0 | 0 | 5 | · | ·
Cn1cnc([N+](=O)[O-])c1S(=O)(=O)Oc1cccc2ccccc12 | · | · | · | 2 | · | ·
CCCCOC(=O)CSc1nnc(-c2ccc(Cl)cc2Cl)o1 | 105 | 0 | 0 | 2 | · | ·
CCC[C@@H](CN1CCC[C@H]1CN1C(N)=NC[C@H]1C(C)C)N1C[C@@H]([C@H](C)CC)N(CCCC2CCCC2)C1=N | 126 | 0 | 0 | 7 | · | ·
O=C(c1ccc(=O)[nH]c1)N1CCN(S(=O)(=O)c2ccc(Cl)cc2)CC1 | 91 | 0 | 0 | 4 | · | ·
CSc1ncccc1C(=O)OCC(=O)N1CC(=O)Nc2ccccc21 | 84 | 1 | 0 | -2 | · | ·
CCOc1ccccc1NC(=O)NCc1ccc(F)cc1 | 65* | 0 | 0 | 25 | 104 | 111
Cc1ccn(CC(=O)N2CCCC(N3CCN(c4ccc(F)cc4)CC3)C2)n1 (configuration not stated) | · | · | · | -11 | · | ·
Cc1cc(C)n2nc(SCC(=O)N(CC(C)C)c3c(N)n(CC(C)C)c(=O)[nH]c3=O)nc2n1 | 96 | 1 | 0 | 4 | · | ·
CCn1c2ccc(CC(=O)O)cc2c2cc(CC(=O)O)ccc21 | 105 | 0 | 0 | 4 | 101 | 103
CCOC(=O)COc1ccc(C(=O)Nc2cccc(Cl)c2C)cc1 | 103 | 0 | 0 | -5 | · | ·
COc1cccc(NC(C(=O)Nc2cccc(C(C)=O)c2)c2ccccc2)c1 (configuration not stated) | 60* | 0 | -1 | 0 | 94 | 106
Cn1cc2cc([N+](=O)[O-])ccc2n1 | 104 | 1 | 0 | -3 | · | ·
CNc1ccc(Br)cc1C(O)c1ccccc1 (configuration not stated) | 109 | 1 | 0 | 12 | · | ·
CC(Cc1c[nH]c2ccccc12)C(=O)O (configuration not stated) | 80 | 21 | 0 | -2 | · | ·
Cc1occc1-c1nnc(SCC(=O)N2CCCCC2)o1 | 101 | 0 | 0 | 6 | · | ·
CC(C)(C)c1ccc(/C=C/C(=O)c2ccc(NC3=NCCCS3)cc2)cc1 | 46* | 0 | 1 | 17 | 113 | 122
O=C(/C=C/c1ccc(Cl)cc1)c1cccnc1 | 119 | 3 | 0 | 7 | · | ·
CCN(CC)S(=O)(=O)c1ccc(N2CCCC2)c(NC(=O)Cc2ccc(OC)cc2)c1 | 98 | 0 | 0 | -9 | 105 | 93
O=C(Nc1ccc2nc3ccccc3nc2c1)c1ccccc1 | 47* | 10 | 0 | -14 | 59* | 94
CC(C)=NNC(=O)c1c(O)c2ccccc2[nH]c1=O | 62* | 2 | 0 | 0 | 83 | 94
SMILES | Yeast superoxide | GRK2 inh | Efflux pump mplx | ATG4B inhibitor | CR mimetic CP | DHE counter
O=C(N/N=C\c1ccc(F)cc1)c1ccc(F)cc1 | 80 | 5 | 0 | -11 | · | ·
Cc1ccccc1CN1CCN(S(=O)(=O)c2cccs2)CC1 | 100 | 2 | 0 | 7 | · | ·
CC(C)c1ccc(/C=C/C(=O)NC(=S)Nc2ccc(CN3CCOCC3)cc2)cc1 | 61* | 0 | 0 | -12 | 101 | 92
O=C(c1ccc(Cl)cc1)N1CCN(c2ccc(F)cc2)CC1 | 71 | 3 | 0 | -6 | 89 | 103
CC(=O)NC12CC3CC(C1)CC(C(=O)Nc1c(C)n(C)n(-c4ccccc4)c1=O)(C3)C2 | 62* | 0 | 0 | 3 | 97 | 108
COc1ccc(S(=O)(=O)Nc2cc(Cl)ccc2OC)cc1 | 89 | 4 | 0 | -3 | 109 | 108
OCCOCCOCCn1c2ccccc2c2ccccc21 | 113 | 0 | 0 | -14 | 105 | 105
COc1ccc(-c2nc3ccccc3c(=O)n2O)cc1 | 61* | 0 | -1 | -6 | 92 | 86
Cc1cc(C)nc(SCc2cn3c(C)cccc3n2)n1 | 89 | 4 | 0 | 5 | · | ·
C=CCn1c(SCC(=O)Nc2cc(C)ccc2OC)nnc1-c1ccco1 | 116 | 0 | 0 | -5 | 96 | 91
COc1ccc(NC(=O)CN2CCC(NC(=O)c3ccco3)CC2)c([N+](=O)[O-])c1 | 103 | 1 | 0 | -6 | · | ·
CCCn1c2ccccc2c2cc(C(=O)O)ccc21 | 114 | 4 | 0 | 1 | 106 | 96
Cc1cc(OCc2nnc(SC(C)C(=O)O)n2Cc2ccccc2)ccc1Cl (configuration not stated) | · | · | · | -4 | · | ·
CCC(=O)c1ccc(OCC(=O)OCC(=O)N2c3ccccc3CC2C)cc1 (configuration not stated) | 105 | 4 | 0 | 0 | · | ·
C=CCOC(=O)C(=O)/C=C/c1ccc2c(c1)Cc1ccccc1-2 | 96 | 2 | 0 | 5 | · | ·
Cc1c(Cl)ccc(S(=O)(=O)NCCCn2ccnc2)c1Cl | 95 | 0 | 0 | 5 | · | ·
COc1ccc(NC(=O)CSc2nnc(C)s2)cc1S(=O)(=O)N1CCOCC1 | 97 | 2 | 0 | 3 | · | ·
C#CCSc1nnc(-c2ccc([N+](=O)[O-])cc2)o1 | 54* | 2 | 0 | -1 | 73 | 93
Cc1ccc(F)cc1NC(=O)C1C2CCC(O2)C1C(=O)O (configuration not stated) | 111 | 1 | 0 | -3 | · | ·
CN(C(=O)c1cccs1)c1ccc(OCC(=O)N2CCC(C(N)=O)CC2)cc1 | 93 | 0 | 0 | -4 | · | ·
O=c1c2ccccc2c(=O)n(-c2ccccc2)n1CCCCBr | 82 | 1 | 0 | 7 | · | ·
Cc1ccccc1NC(=O)c1ccccc1NC(=O)c1ccco1 | 111 | 7 | 0 | 5 | · | ·
CN(C)S(=O)(=O)c1ccc(C(=O)N2CCN(S(=O)(=O)c3ccc4c(c3)OCCO4)CC2)cc1 | · | · | · | -9 | · | ·
COc1cccc(OC)c1C(=O)Nc1cccc(-c2ccc(N3CCOCC3)nn2)c1 | 99 | 0 | 0 | -4 | · | ·
CN(C)CCNc1ncnc2c1cnn2-c1ccc(Cl)cc1 | 108 | 0 | 0 | -3 | 101 | 99
O=C(CCc1ccccn1)N1CCCC(N2CCN(c3cccc(C(F)(F)F)c3)CC2)C1 (configuration not stated) | 81 | 1 | 0 | -1 | · | ·

Screens deposited in PubChem by several laboratories.
